According to PubChem BioAssay AID977606 (Broad Institute, 2014):
Hit rate of the full screen: of about 1,500 compounds, about 430 (29%) were called active. How the calls were made is not given here. These entries were drawn from the full list. Measured potencies and affinities stand elsewhere.

Assay: glucose-independent GLuc insulin release activation – cell-based, INS-1E, Gaussia luciferase, luminescence, cherry-pick, counter-screen for glucose-dependent insulin secretion activators, dose response (AID 977606)
Details: INS-1E Gaussia luciferase insulin secretion, no glucose, 100% = twice neutral-control luminescence; series mostly up to 35 µM

| SMILES | outcome |
| --- | --- |
| CNc1nc(Cl)nc2c1ncn2-c1ccccc1 | inactive |
| COc1ccc(CCN2CC(=O)NC(=O)C2)cc1OC | inactive |
| CCOC(=O)Cn1c(=O)n(Cc2ccccc2)c(=O)c2cccnc21 | inactive |
| COc1ccc(S(=O)(=O)Nc2ccc3c(c2)OCO3)cc1OC | inactive |
| C[C@@H]1O[C@H](C2CCCC2)CC2=C1C(=O)OC(C)(C)O2 | inactive |
| COc1ccc(S(=O)(=O)N2CCOCC2)cc1NC(=O)COc1ccccc1 | inactive |
| CCOc1ccc(C(=O)OCC(=O)Nc2cc(C)on2)cc1OCC | inactive |
| COc1cc(C(C(=O)NC2CCCC2)N(Cc2ccco2)C(=O)c2snc(C(N)=O)c2N)cc(OC)c1OC (configuration not stated) | inactive |
| N#CN=CN1CC=C(c2ccc(Cl)cc2)CC1 | inactive |
| CC(=O)Nc1sc(C)c(C)c1C(=O)OCC(=O)Nc1cc(S(C)(=O)=O)ccc1Cl | inactive |
| CCOC(=O)c1cc(CC)sc1NC(=O)COC(=O)c1cnccn1 | inactive |
| COc1cc(OC)c(OC)cc1CCC(C)NC(=O)Cc1ccccc1 (configuration not stated) | inactive |
| COc1ccc(CCNCc2cc3ccc(C)cc3[nH]c2=O)cc1OC | inactive |
| COc1cc2c(cc1OC)-c1cc(Nc3ccc(N(C)C)cc3)nc(=O)n1CC2 | inactive |
| COc1ccc(N2CC(NS(=O)(=O)c3cccs3)CC2=O)cc1OC (configuration not stated) | inactive |
| O=C(O)c1ccc(-c2nc(-c3ccccc3)c(-c3cccs3)[nH]2)cc1 | inactive |
| CCOC(=O)Cn1nc(-c2ccccc2)c(-c2ccccc2)nc1=O | inactive |
| O=C(Cc1c[nH]c2ccccc12)N[C@@H](Cc1c[nH]c2ccccc12)C(=O)O | inactive |
| Cc1ccc(S(=O)(=O)N(C)c2nc3ccccc3n3c(C(C)C)nnc23)cc1 | inactive |
| O=C(N/N=C/c1cc(Cl)ccc1O)c1ccc(Br)cc1 | inactive |
| C=CCc1cccc(/C=N/NC(=O)CCC(=O)Nc2ccc(C)cc2)c1O | inactive |
| COc1ccc(-c2nnc(-c3cccs3)o2)cc1OC | inactive |

| SMILES | outcome |
| --- | --- |
| CC(=O)c1cccc(N(CC(=O)NC2CCCCC2)C(=O)Cn2nnc(-c3ccccc3)n2)c1 | inactive |
| CCCCOc1ccc(-c2nnn(CC(=O)c3c[nH]c4ccccc34)n2)cc1 | inactive |
| Cc1ccc2c(c1)C=CC(C#N)N2C(=O)c1ccccc1 (configuration not stated) | inactive |
| CC(=O)N1CCN(c2nc(-c3cccs3)nc3ccccc23)CC1 | inactive |
| CN[C@H]1C[C@@H](c2ccccc2)N(C(C)=O)C[C@H]1CO | inactive |
| CCOC(=O)N1CCN(S(=O)(=O)c2ccc3c4c(cccc24)C(=O)N3)CC1 | inactive |
| CS(=O)(=O)c1nc(S(=O)(=O)c2ccc(Cl)cc2)c(N2CCCCCC2)s1 | inactive |
| C=CCn1cc(Cl)cc(C(=O)Nc2ccccc2)c1=O | inactive |
| c1ccc(-c2nnc3ccc(N4CCC5(CC4)OCCO5)nn23)cc1 | inactive |
| O=C(O)c1ccc(-n2nnnc2SCc2ccccc2Br)cc1 | inactive |
| CCC1OC(C2CC2)CC2=C1C(=O)OC(C)(C)O2 (configuration not stated) | inactive |
| c1ccc(CCN2CCN=C2Nc2ccccc2)cc1 | inactive |
| O=C(NC1CCCCC1)C(c1ccc(F)cc1)N(Cc1ccccc1)C(=O)CN1C(=O)c2ccccc2S1(=O)=O (configuration not stated) | inactive |
| COc1ccc(/C=N/NS(=O)(=O)c2ccccc2)cc1OC | inactive |
| COc1cc(C(=O)O)ccc1OCc1ccccc1 | inactive |
| O=C(O)c1ccc(-n2nnnc2SCc2cccc(Br)c2)cc1 | inactive |
| CCCCNc1cc(Cl)nc(N)n1 | inactive |
| O=C(N/N=C/c1ccncc1)c1cc(-c2ccc(Br)s2)[nH]n1 | inactive |
| CC1=CC(c2ccccc2)n2nc(NC(=O)CCC(=O)O)nc2N1 (configuration not stated) | inactive |
| CC(=O)NCCNC(=O)CNC(=O)c1ccc(Cl)cc1 | inactive |
| C=CCn1cnc2scc(-c3ccc(OC)cc3)c2c1=O | inactive |
| COc1cc2c(cc1OC)/C(=C/C(=O)c1ccc(NC(C)=O)cc1)NCC2 | inactive |

| SMILES | outcome |
| --- | --- |
| COC(=O)c1sc2ccccc2c1NC(=O)c1cccs1 | inactive |
| O=C(Nc1nonc1NC(=O)c1cccs1)c1cccs1 | inactive |
| CCOc1ncccc1C(=O)Nc1ccc(S(=O)(=O)Nc2nccs2)cc1 | inactive |
| O=C(O)c1cccc(N/N=C/c2sc(N3CCOCC3)nc2-c2ccccc2)c1 | inactive |
| Cc1ccc(NC(=O)CC2S/C(=N/N=C/c3c[nH]c4ccccc34)NC2=O)cc1 (configuration not stated) | inactive |
| Cc1ccc(CC2S/C(=N/c3ccccn3)NC2=O)cc1 (configuration not stated) | inactive |
| CCc1ccc2c(c1)cc(CN(Cc1ccco1)C(C)=O)c1nnnn12 | inactive |
| N#CCc1nn2c(-c3ccccc3)ccnc2c1C#N | inactive |
| O=C(OCc1c(-c2ccccc2)ncc2ccccc12)c1cccs1 | inactive |
| O=C(NCc1ccco1)c1ccc2c(=O)n(CCC3=CCCCC3)c(=O)[nH]c2c1 | inactive |
| Cc1c(CC(=O)O)c(=O)oc2c(C)c(OCc3ccccc3Br)ccc12 | inactive |
| N#Cc1c(N)n(C2CCCCC2)c2nc3ccccc3nc12 | inactive |
| COc1ccc(-n2c(O)cnc2Nc2nc(C)cc(C)n2)cc1OC | inactive |
| CCn1ccc(C(=O)Nc2ccccc2SC)n1 | inactive |
| COc1ccc(CNC(=O)COC(=O)c2cc(C)nc3ccccc23)cc1 | inactive |
| CCOC(=O)Cn1c(=O)n(Cc2ccc(OC)cc2)c(=O)c2cccnc21 | inactive |
| Cc1ccc(NC(=O)[C@@H](Cc2ccccc2)NC(=O)[C@H]2O[C@@H](n3ccc(=O)[nH]c3=O)[C@H](O)[C@@H]2O)cc1C | inactive |
| CNc1nc(N)c(C(=O)C(C)(C)C)s1 | inactive |
| COCCn1c(=S)[nH]c2sc3c(c2c1=O)CCCC3 | inactive |
| COc1ccc(OC)c(C2=Nn3c(nnc3-c3ccncc3)SC2)c1 | inactive |
| CC(C)Cn1c(=O)n(C)c(=O)c2[nH]cnc21 | inactive |
| O=C(NCC1CCCO1)C1CCC(N2C(=O)c3ccccc3C2=O)CC1 (configuration not stated) | inactive |

| SMILES | outcome |
| --- | --- |
| CC(C)NC(=O)C1(C)CN(S(C)(=O)=O)CC(=O)N1CCCN1CCOCC1 (configuration not stated) | inactive |
| O=C(CC1SC2=NCCN2C1=O)Nc1ccc(Br)cc1 (configuration not stated) | inactive |
| O=C(NC1CCCC1)C(C1CC1)n1c(-c2ccccn2)nc2ccccc21 (configuration not stated) | inactive |
| COc1ccc(C(O)c2nccc3cc(OC)c(OC)cc23)cc1OC (configuration not stated) | inactive |
| COc1ccc(/C=N/NC(=O)c2cc(-c3ccc4c(c3)OCO4)n[nH]2)cc1OC | inactive |
| O=C(NN=C1CCCC1)c1cc(-c2ccccc2)n[nH]1 | inactive |
| Cc1cccc(CN2C(=O)CSc3ccc(C(=O)NC4CC4)cc32)c1 | inactive |
| CNc1nc(Sc2ccccc2)cc(C(F)(F)F)n1 | inactive |
| CCOC(=O)c1cnc2ccc(Cl)cc2c1Nc1ccc(S(=O)(=O)Nc2ncccn2)cc1 | inactive |
| CC(=O)c1cccc(Nc2ncnc3ccc(Br)cc23)c1 | inactive |
| COc1ccc(Cl)cc1C(=O)Nc1cccc(-c2ccc3nncn3n2)c1 | inactive |
| Cc1ccnc(NC(=O)Nc2ccc(Br)cc2Cl)c1 | inactive |
| Cc1cc(C(=O)Nc2cccc(O)c2)c(C)o1 | inactive |
| COc1ccc(/C(C)=N/Nc2ccc(C(=O)O)cc2)cc1OC | inactive |
| COc1ccc(CCN(C)C(=O)CCNS(=O)(=O)c2ccccc2C(F)(F)F)cc1OC | inactive |
| COc1nc(-c2ccccc2)c2cc(C)ccc2n1 | inactive |
| NNc1nc(-c2ccccc2)c2ccccc2n1 | inactive |
| NC(=O)c1cc2cc(Cl)ccc2o/c1=N/NC(=O)c1cccs1 | inactive |
| COc1ccc(/C=C2/SC(=O)N(NS(=O)(=O)c3ccccc3)C2=S)cc1OC | inactive |
| CCc1nc2ccc(C(=O)N(C)CCCN(C)C)cn2c1N(C=O)CCC(C)C | inactive |
| CCCc1cc2c(OC)ccc(O)c2c(=O)n1C | inactive |
| CCn1nc(C(=O)Nc2ccc3nc(C)sc3c2)c2ccccc2c1=O | inactive |

| SMILES | outcome |
| --- | --- |
| CC(=O)Nc1ccc(Cl)c(-c2nc3ncccc3o2)c1 | inactive |
| CNc1cc(-c2ccc(OC)c(OC)c2)ncn1 | inactive |
| CC(C)c1c(C(=O)N/N=C/c2cccc3ccccc23)nnn1-c1nonc1N | inactive |
| CC(C)Nc1nc(NC(C)(C)C)nc(Oc2ccc(=O)n(C)n2)n1 | inactive |
| COc1cc2c(cc1OC)-c1cc(Nc3ccc(C)cc3)nc(=O)n1CC2 | inactive |
| COc1ccc(OC)c(N(CC(=O)NN=C2CCN(C)CC2)S(=O)(=O)c2ccccc2)c1 | inactive |
| CCCCC(=O)Nc1ccc(C(=O)NNC(=O)c2ccc(C)c(Br)c2)cc1 | inactive |
| COc1ccc(/C=N/n2c(-c3n[nH]c4c3CCC4)n[nH]c2=S)cc1OC | inactive |
| NC(=O)c1ccsc1NC(=O)COC(=O)CNC(=O)c1ccc(Cl)cc1 | inactive |
| COc1ccc(C(=O)NCC(=O)OCC(=O)Nc2sccc2C#N)cc1OC | inactive |
| Cc1cc2oc(=O)cc(CN3CCOCC3)c2c(C)c1Cl | inactive |
| c1ccc2c(NCC3CCCO3)nc(N3CCCCC3)nc2c1 (configuration not stated) | inactive |
| COc1cc(C2N(C)CCC3(OCCO3)C2(C)C)cc(OC)c1OC (configuration not stated) | inactive |
| CCOc1ccc2oc(C(=O)N(C)CCc3ccc(OC)c(OC)c3)c(C)c2c1 | inactive |
| COc1ccc(-c2cc3nc4ccccc4n3c(N)c2C#N)cc1 | inactive |
| O=C(NCCCNc1ccnc2cc(Cl)ccc12)c1ccccc1F | inactive |
| COc1cccc(NC(=O)CN(C)C(=O)Cn2[nH]c(=O)c3ccccc3c2=O)c1 | inactive |
| COc1ccc(C(=O)Cc2cc3cccc(OC)c3oc2=O)cc1 | inactive |
| CCn1c(=O)[nH]c(=O)c2c(N)c(C(=O)c3cc(F)ccc3F)sc21 | inactive |
